From PubChem BioAssay (NCI)
This is part of a sample that, as a whole, favours compounds with a hit. Of some 79,000 tested, about 15% had one in any assay. Values without a mark were called inactive. Calls of active or inactive are those of the source. Rule as the data show it: active = growth inhibition above about 70%; inactive = the rest.

How the values were obtained:
[1] = NCI Yeast Anticancer Drug Screen. Data for the rad50 strain (AID 155);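 also: 0% = growth of vehicle-only cultures of the same strain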; details: S. cerevisiae rad50 strain growth inhibition; at 50.0 µM; stronger effect = higher value
Method in brief: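 A DNA repair-deficient yeast mutant serves as the test organism; compound-induced growth inhibition is calculated against vehicle-treated cells.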

[2] = NCI Yeast Anticancer Drug Screen. Data for the mec2-1 strain (AID 157); details: S. cerevisiae mec2-1 strain, at 50.0 µM, stronger effect = higher value
Method in brief: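 Using mec2-1 yeast: add compound, measure growth, express inhibition versus vehicle-treated cultures.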

[3] = NCI Yeast Anticancer Drug Screen. Data for the sgs1 mgt1 strain (AID 161);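 also: 0% = growth of cultures given vehicle only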; details: S. cerevisiae sgs1 mgt1 strain, at 50.0 µM, stronger effect = higher value
Method in brief: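 Compounds are added to genetically altered yeast, and growth is compared with cultures given vehicle alone to give percent inhibition.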

[4] = NCI Yeast Anticancer Drug Screen. Data for the cln2 rad14 strain (AID 165);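 also: 0% = growth equal to vehicle treated cultures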; details: S. cerevisiae cln2 rad14 strain, at 50.0 µM, stronger effect = higher value
Method in brief: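 Yeast strain cln2 rad14, bearing defects in cell cycle control and DNA repair, serves as the test system; values reflect growth inhibition compared with vehicle.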

[5] = NCI Yeast Anticancer Drug Screen. Data for the bub3 strain (AID 167); details: S. cerevisiae bub3 mutant strain, at 50.0 µM, stronger effect = higher value
Method in brief: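 Inhibition values come from growth of compound-treated mutant yeast normalised to vehicle-treated controls.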

[6] = NCI Yeast Anticancer Drug Screen. Data for the mlh1 rad18 strain (AID 175); details: S. cerevisiae mlh1 rad18 strain growth inhibition; at 50.0 µM; stronger effect = higher value
Method in brief: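 Steps: expose repair-defective yeast to compound; measure growth; express inhibition against vehicle-treated controls.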

SMILES | growth inhibition [1] | growth inhibition [2] | growth inhibition [3] | growth inhibition [4] | growth inhibition [5] | growth inhibition [6]
CCC1=CCN(c2cc(C)ccn2)OC1c1ccc(OC)cc1 (stereo not given) | 47.9% | 6.15% | 48.4% | 14.3% | 61% | 6.35%
Cc1ccc(S(=O)(=O)CCS(C)(=O)=O)cc1 | -0.5% | 2.2% | 13.2% | 21.8% | -13.7% | -11.2%
CCOC(=O)NC(CC)CO (stereo not given) | -13.1% | -22.9% | -14% | 16.1% | 5.55% | -6.9%
Cc1ccc(S(=O)(=O)N(CCO)CC(C)O)cc1 (stereo not given) | -15.9% | -24.1% | -23.2% | -13% | -24.1% | -26.8%
O=C(CCCC(=O)N/N=C/c1ccc(Cl)cc1)N/N=C\c1ccc(Cl)cc1 | -27.4% | -9.9% | -9.9% | -11.6% | -1.65% | -16.9%
C[CH2][Sn]([CH2]C)([O]C(=O)c1cccc(F)c1)[O][Sn]([CH2]C)([CH2]C)[O]C(=O)c1cccc(F)c1 | 31.4% | 3.3% | 5.85% | 16.4% | 13.6% | 0.45%
C=CCOc1ccc(S(=O)(=O)c2ccc(OCC=C)cc2)cc1 | 3.55% | -7.9% | -2.55% | -27.7% | 8.2% | -4.35%
COC1=C(C#N)C(c2ccccc2)CC(N)=N1 (stereo not given) | 1.55% | -11.1% | -10.1% | 2.1% | -1% | 20.4%
Cc1cc(S(=O)(=O)Nc2n[nH]c(Nc3ccccc3)n2)c(SSc2cc(Cl)c(C)cc2S(=O)(=O)Nc2n[nH]c(Nc3ccccc3)n2)cc1Cl | 12.2% | 37.8% | 4.95% | 11.9% | 12% | 18.2%
CC(C)=CC(=O)OC1C2C(C)=CC(O)C(O)C2(C)C2C3(O)OCC24C(CC(=O)OC14)C(C)C3O (stereo not given) | 56.5% | 38.1% | 23.4% | 48.4% | 53.5% | 86.8% (active)
CC(S)c1ccccc1 (stereo not given) | 6.4% | -0.55% | 13.2% | 11.9% | 25.7% | 14.4%
CC1CC[C@]2(C(=O)O)CCC3(COC(=O)/C=C\c4ccc(O)cc4)C(=CCC4[C@@]5(C)CC[C@H](O)C(C)(C)C5CC[C@]43C)[C@@H]2[C@H]1C (stereo not given in full) | -1.9% | 1.35% | -1.65% | 5.55% | -3.1% | -17.8%
CC(=O)OCC1OC(n2c(-c3ccc(C)cc3)cc(-c3ccccc3)c(C#N)c2=S)C(OC(C)=O)C(OC(C)=O)C1OC(C)=O (stereo not given) | 17.9% | 9.35% | 6.15% | -8.55% | 27.9% | 27.8%
COc1cc(C=O)ccc1OC(=O)Nc1cccc(C(C)=O)c1 | 4.7% | 23.6% | 15.9% | 7.65% | 18.9% | -18.6%
CC1=CC(=O)CC2(C)CCC(C(C)CC(=O)CC(C)C)CC12 (stereo not given) | 88.8% (active) | 91.3% (active) | 91% (active) | 91.3% (active) | 88.8% (active) | 91.5% (active)
CCCC1(c2ccccc2)SCC(=O)NC1=O (stereo not given) | 31.3% | -0.2% | -16.6% | -25.6% | -14.2% | -25.9%
CCCN=C(N)NC#N | 16.9% | 0.8% | -2.4% | 7.85% | -16.6% | 15.1%
O=C1NC(N2CCCCC2)=N/C1=C\c1cccs1 | 2.5% | 2.2% | -12.9% | 7.05% | -11.8% | -29.4%
Cc1ccc2ccccc2c1Cc1c(C=O)[nH]c(=S)[nH]c1=O | 94.7% (active) | 90.8% (active) | 97% (active) | 82.5% (active) | 90.5% (active) | 98.8% (active)
CCCC(CCc1ccccc1)C(=O)NC(N)=O (stereo not given) | 4.5% | -5.6% | 1.45% | 2.55% | 42.7% | 1.4%

SMILES | growth inhibition [1] | growth inhibition [2] | growth inhibition [3] | growth inhibition [4] | growth inhibition [5] | growth inhibition [6]
COc1cccc(CN(CCc2cccc(OC)c2OC)C(=O)CN2CCOCC2)c1O | -3.8% | 9.35% | -0.05% | 8.8% | 4.9% | -23.1%
O=C(NC(Cc1ccccc1)C(=O)NC(Cc1c[nH]c2ccccc12)C(=O)O)OCc1ccccc1 (stereo not given) | 1.9% | 7.45% | -3.95% | -7.3% | -3.55% | 12.2%
COc1ccc(/C=C/C(=O)C(C)(CN(C)C)CN(C)C)cc1 | 0.95% | -13.8% | 4.95% | 6.85% | -11.2% | 11.8%
COCn1c(C(=O)c2ccc(OC)cc2)cc2ccccc21 | 7.45% | 11.8% | -3.9% | -11.5% | 16.1% | 23.4%
Cc1ccc(/C=N/NC(=O)c2ccc(C)cc2)cc1 | -14.9% | -10.2% | -4.5% | -13.7% | -16.2% | -11.9%
O=C(O)c1ccc(Br)cc1 | 5.1% | -6.05% | 2.8% | -25.2% | 9.8% | 0%
CC1(C)CC(=NNC(N)=S)CC(C)(C)N1 | 1.3% | -7.2% | 14.3% | -51.9% | -16.2% | -0.95%
CON(C)c1nc(N(C)C)nc(N(C)C)n1 | -1.65% | 11.6% | -6.25% | 3.7% | 1.8% | 0.9%
Cc1nc2ccccc2nc1CCC(=O)O | -22.9% | 4.25% | -17.4% | -23.6% | -11.2% | -6.65%
O=C(O)c1ccccc1Nc1ccccc1 | 5.75% | -22.1% | 3.8% | -22.4% | -0.75% | -10%
CC(=O)Nc1ccc(/C=C2\SC(=S)N(C=C(C#N)C#N)C2=O)cc1 | 3.95% | 12.2% | -10.4% | 38.5% | 15.2% | -2.35%
NCCCCCOCCCCCN | 3.4% | -0.25% | -7% | -8.1% | 3.8% | -1.65%
CC1OC(OC2C(OC(=O)[C@@H]3CC(C)(C)C[C@@H]4C5=CC[C@@H]6[C@@]7(C)C[C@H](O)[C@H](OC8OC(CO)C(O)C(O)C8O)[C@@](C)(CO)C7[C@H](O)C[C@@]6(C)[C@]5(C)C[C@@H](O)[C@H]43)OCC(O)C2O)C(O)C(O)C1O (stereo not given in full) | -23.9% | -21.6% | -9.35% | 13.2% | 1% | -49.7%
CCc1ccccc1NC(=O)/C=N/O | -27.9% | -24.1% | -17.6% | -7.3% | -22.6% | -11.2%
CC1(CCN2CCCC2)NC(=O)NC1=O (stereo not given) | 15.9% | -20.3% | -5.25% | 1.05% | 3.4% | 10.9%
ClCc1nnc(-c2ccccc2)o1 | 14.8% | -2.9% | -16.2% | -43% | -16.2% | -4.75%
CC(COc1cc(Cl)c(Cl)cc1Cl)OC(=O)COc1ccc(Cl)cc1Cl (stereo not given) | 8.75% | 8.85% | 7.7% | 28.5% | 2.9% | 7%
O=C(Cl)c1ccc(Cc2ccc([N+](=O)[O-])cc2)cc1 | 14.8% | 8.4% | 11.4% | -21.9% | -17.1% | 12.4%
COC1/C=C/OC2(C)Oc3c(C)c(O)c4c(O)c(c(/C=N/OC/C=C(\C)CCC=C(C)C)c(O)c4c3C2=O)NC(=O)C(C)=C/C=C/C(C)C(O)C(C)C(O)C(C)C(OC(C)=O)C1C (stereo not given) | -0.15% | -0.5% | -2.65% | -10.9% | -8.95% | 30.4%
CC(=O)Nc1ccc2c(c1)CCCC2 | 5.75% | -4.45% | -0.8% | -71.6% | -2.95% | -16.4%
